Compounds with a hit are over-represented: about 19% of the library has one in this group of screens.
DT40 TDP1 CPT – growth inhibition of DT40 Tdp1-/-;hTDP1 cells with camptothecin (screen for TDP1 inhibitors); chicken DT40 Tdp1-/-;hTDP1 cells + 20 nM CPT, ATP luminescence, 48 h; Potency, µM (top dose mostly 46.2 µM), for inactives: top-dose activity change, negative = growth inhibition, usual class: inhibitors; actives 12% (n = 420,000); AID 686979; further: potency means the concentration at half of the fitted maximal effect; nearly all actives have a fitted effect of over 55% in size
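Chicken DT40 Tdp1-/- cells complemented with human TDP1, 400 cells/well, exposed to compounds plus 20 nM camptothecin for at least 48 h at 37 C; viability read as ATP content by CellTiter-Glo luminescence.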
HT1080-NT tox – kills 2HG-producing HT-1080-NT fibrosarcoma cells; HT-1080-NT fibrosarcoma viability, CellTiter-Glo ATP luminescence, 48 h; Potency, µM (doses to about 46.1 µM), inactives show at the highest dose activity, negative = less viability, hits mostly cytotoxic; actives 1.6% (n = 360,000); AID 686970;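 further: NT is the 2HG producing partner of a matched IDH1 knockdown line; potency means the concentration at half of the fitted maximal effect; 0% = DMSO-treated cells and -100% = media-only wells without cells; nearly all actives have a fitted effect of over 55% in size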
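750 cells/well, RPMI + 5% FBS; 2 h settle, compound pin-transfer, 48 h at 37 degrees C. CellTiter-Glo 10 min RT, luminescence. Normalized to DMSO and media-only wells.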
IL1B secr inh – inflammasome signaling inhibition, IL-1 beta readout; actives 4.7% (n = 360,000); THP-1 LPS/ATP IL-1B secretion, AlphaLISA, 16 h; active compounds read low; activity change, % at 57.5 µM; in the data active means activity change below about -50%; inconclusive means mostly about -30% to -49%
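Secreted IL-1B measured by AlphaLISA bead assay after 16 h compound exposure of THP-1 cells; compounds (final up to 57.5 uM) added 1 h before LPS (250 ng/mL) and ATP (1.25 mM) stimulation; lower signal means less secretion.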
HT1080 IDH1KD tx – toxicity to HT-1080 IDH1 knockdown cells (counter line) | actives 2% (n = 360,000) | Potency, µM (titrated, usually from 46.1 µM), without a hit: at the top dose activity, negative = toxicity, usual class: cytotoxic | HT-1080 IDH1 knockdown viability, ATP luminescence, 48 h;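 further: potency means the concentration at half of the fitted maximal effect; 0% = DMSO wells and -100% = cell-free medium wells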
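Knockdown cells (IDH1KD HT-1080) received compounds 2 h after plating at 750 cells/well and were kept 48 h at 37 °C in 5% FBS RPMI. A CellTiter-Glo luminescence read gave % activity for curve fitting.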
TDP1 cell noCPT – qHTS for Inhibitors of human tyrosyl-DNA phosphodiesterase 1 (TDP1): qHTS in cells in absence of CPT; DT40 Tdp1-/- hTDP1 cells, no CPT, ATP luminescence, 48 h; Potency, µM (highest dose often 46.2 µM), for inactives: at the highest dose activity change, negative = growth inhibition, hits mostly inhibitors; actives 15% (n = 420,000); AID 686978, 2013; further: potency means the concentration at half of the fitted maximal effect; nearly all actives have a fitted effect of over 55% in size
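DT40 Tdp1-/-;hTDP1 cells, no CPT (DMSO vehicle only), 400 cells/well; compounds pin-transferred; ≥48 hr, 37 °C; CellTiter-Glo 30 min RT dark, luminescence read.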
* = called active by the depositor; [ ] = remark or other dose. Unless noted, the call rests on the fitted dose curve; in most records, active means well fitted curve in the direction sought with a large enough effect; inconclusive means small, poorly fitted or top-dose-only effect, or another doubt; inactive means no such curve, though single readings can be large; an effect the other way counts as inactive or inconclusive. Unless noted, on the % scale 0 is the no-effect control and ±100 the full control effect.

`CC1CCN(S(=O)(=O)c2ccc3c(c2)N(CC(=O)O)C(=O)CO3)CC1` gave DT40 TDP1 CPT 14.6µM* and TDP1 cell noCPT 16.4µM*.
`O=C(N1CCCCC1)C12CC3CC(C1)CC(C(=O)N1CCCCC1)(C3)C2` gave DT40 TDP1 CPT inconclusive, HT1080-NT tox 9.8%, IL1B secr inh 3.4, HT1080 IDH1KD tx 2.3%[9.24 µM] and TDP1 cell noCPT 23.1µM*.
Screening CCCOc1ccc(C(=O)CCNC(Cc2c[nH]c3ccccc23)C(=O)O)cc1 (centres undefined) returned DT40 TDP1 CPT 4.61µM*, HT1080-NT tox -6.5%, IL1B secr inh -8.6, HT1080 IDH1KD tx 0.0% and TDP1 cell noCPT 7.31µM*.
CC(=O)Oc1ccc(N2C(=O)c3cccc4c([N+](=O)[O-])ccc(c34)C2=O)cc1 was read as DT40 TDP1 CPT 3.66µM*, HT1080-NT tox -4.1%, IL1B secr inh inconclusive, HT1080 IDH1KD tx -10.8% and TDP1 cell noCPT 5.8µM*.
For CC1(C)CC(=O)C2=C(C1)N(c1ccc(Cl)cc1)C(=O)C2(O)C(F)(F)F (centres undefined) the results were DT40 TDP1 CPT -7.5%, HT1080-NT tox 21.0%, IL1B secr inh 0.0, HT1080 IDH1KD tx inconclusive and TDP1 cell noCPT -28.1%.
Screening O=C(/C=C/Nc1ccc(Br)cc1F)c1ccccc1 returned DT40 TDP1 CPT -23.1%, HT1080-NT tox inconclusive, IL1B secr inh -3.3, HT1080 IDH1KD tx inconclusive and TDP1 cell noCPT -27.7%.
`C/C(=N\NC(=O)CC1N=C(Cc2ccccc2)NNC1=O)c1ccc(Cl)cc1Cl` (centres undefined) gave DT40 TDP1 CPT inconclusive, HT1080-NT tox -2.6%, IL1B secr inh 8.0, HT1080 IDH1KD tx -10.6% and TDP1 cell noCPT inconclusive.
COc1cc(/C=C/C(=O)N2CCCCC2=O)cc(OC)c1OC was read as DT40 TDP1 CPT 2.99µM* and TDP1 cell noCPT 3.76µM*.
Screening O=C(Nc1ccn(Cc2cccc3ccccc23)n1)c1cccnc1 returned DT40 TDP1 CPT inconclusive, HT1080-NT tox -19.2%, IL1B secr inh -4.3, HT1080 IDH1KD tx inconclusive and TDP1 cell noCPT inconclusive.
CCN(CC)CC(O)CN1c2ccccc2Sc2ccccc21 (centres undefined) was read as DT40 TDP1 CPT inconclusive, HT1080-NT tox -13.6%, IL1B secr inh -68.4*, HT1080 IDH1KD tx -0.4% and TDP1 cell noCPT inconclusive.
For CC(=O)C(Sc1ccc2nnc(-c3ccc(C)cc3)n2n1)C(C)=O the results were DT40 TDP1 CPT 11.6µM*, HT1080-NT tox 9.9%, IL1B secr inh 24.4, HT1080 IDH1KD tx -0.8% and TDP1 cell noCPT 20.6µM*.
Cn1cnc(S(=O)(=O)N2CCC(C(=O)N3CCN(c4ccccc4F)CC3)CC2)c1 was read as DT40 TDP1 CPT 1.1% and TDP1 cell noCPT -1.7%.
COc1ccc(CNC(=O)c2ccc(Cn3c(=O)c4cccn4c4cccnc43)cc2)c(OC)c1 was read as DT40 TDP1 CPT -27.2% and TDP1 cell noCPT -14.1%.
Screening C#CCOCCOCCOCCNc1nc(N2CCN(C(=O)[C@H]([C@@H](C)CC)n3cc(CCC(=O)O)nn3)CC2)nc(N2CCN(C(=O)[C@H](CCCCN)n3cc(CC(C)O)nn3)CC2)n1 (some centres undefined) returned DT40 TDP1 CPT -15.7%, HT1080-NT tox -3.7%, IL1B secr inh 15.0, HT1080 IDH1KD tx -1.6% and TDP1 cell noCPT -1.3%.
Screening COc1ccc(-c2ccc(NS(=O)(=O)c3cc(C)c(C)cc3C)cc2)nn1 returned DT40 TDP1 CPT 20.6µM* and TDP1 cell noCPT inconclusive.
For COc1cccc2c1cc1c(=O)n(CC(=O)N3CCN(c4ccccc4F)CC3)nc(C)n12 the results were DT40 TDP1 CPT -2.1% and TDP1 cell noCPT -14.7%.
For Cc1ccc(C)c(N2CCN(C3CCCCC3NS(=O)(=O)c3ccccc3)CC2)c1 (centres undefined) the results were DT40 TDP1 CPT 7.31µM*, HT1080-NT tox 8.8%, IL1B secr inh 150.1, HT1080 IDH1KD tx 0.4% and TDP1 cell noCPT 4.61µM*.
`CCCN1CCN(CCCNC(=O)CN2C(=O)COc3ccc(C(C)(C)C)cc32)CC1` gave DT40 TDP1 CPT -3.1%, HT1080-NT tox -8.5%, IL1B secr inh 0.0, HT1080 IDH1KD tx -11.8% and TDP1 cell noCPT -4.9%.
`Cc1cc(C)c(NC(=O)c2ccc(CNS(=O)(=O)c3cc(C(F)(F)F)ccc3Cl)cc2)c(C)c1` gave DT40 TDP1 CPT 20.6µM*, HT1080-NT tox -11.7%, IL1B secr inh -0.3, HT1080 IDH1KD tx -22.5% and TDP1 cell noCPT 16.4µM*.
`COc1cccc(N=Cc2c(O)c3ccccc3oc2=O)c1` gave DT40 TDP1 CPT 23.4%, HT1080-NT tox inconclusive, IL1B secr inh -5.8, HT1080 IDH1KD tx inconclusive and TDP1 cell noCPT -3.5%.
`COC(=O)c1ccccc1NC(=O)CSc1n[nH]c(-c2ccco2)n1` gave DT40 TDP1 CPT -0.7%, HT1080-NT tox -16.9%, IL1B secr inh 3.5, HT1080 IDH1KD tx -0.7% and TDP1 cell noCPT 0.4%.
O=C(c1cccc(N2C(=O)C3C4C=CC(C4)C3C2=O)c1)N1CCN(c2ccccc2Cl)CC1 (centres undefined) was read as DT40 TDP1 CPT inconclusive, HT1080-NT tox -5.1%, IL1B secr inh -19.1, HT1080 IDH1KD tx -8.9% and TDP1 cell noCPT 20.6µM*.
Screening O=C(O)C(Cc1ccccc1)N1C(=O)C=CC1=O (centres undefined) returned DT40 TDP1 CPT -0.8%, HT1080-NT tox 9.1%, IL1B secr inh -7.6, HT1080 IDH1KD tx 15.7% and TDP1 cell noCPT -6.4%.
`CN1CC[C@@]2(CCCN(C(=O)c3cccc(F)c3)C2)C1` gave DT40 TDP1 CPT 4.7% and TDP1 cell noCPT -5.8%.
COc1cc2c(cc1OC)-c1cc(Nc3ccc4c(c3)OCCO4)nc(=O)n1CC2 was read as DT40 TDP1 CPT -29.5%, HT1080-NT tox -12.4%, IL1B secr inh -70.3*, HT1080 IDH1KD tx -2.4% and TDP1 cell noCPT inconclusive.
`CCc1ccc(Nc2nc3c(S(=O)(=O)c4cccc(Cl)c4)nnn3c3ccsc23)cc1` gave DT40 TDP1 CPT 6.51µM* and TDP1 cell noCPT 4.61µM*.
CC(C)(C)c1ccc(C(=O)Nc2ccc(N3CCOCC3)cc2)cc1 was read as DT40 TDP1 CPT 18.4µM*, HT1080-NT tox inconclusive, IL1B secr inh inconclusive, HT1080 IDH1KD tx inconclusive and TDP1 cell noCPT 18.4µM*.
For COc1ccccc1N1C(=O)c2cccc3c(N(C)CCO)ccc(c23)C1=O the results were DT40 TDP1 CPT 8.2µM*, HT1080-NT tox -8.2%, IL1B secr inh 10.8, HT1080 IDH1KD tx -5.9% and TDP1 cell noCPT inconclusive.
For CN(C)c1ccc(S(=O)(=O)N2CCCCC2)cc1NC(=O)CCNC(=O)c1ccco1 the results were DT40 TDP1 CPT 3.4%, HT1080-NT tox -2.3%, IL1B secr inh -4.0, HT1080 IDH1KD tx -5.6% and TDP1 cell noCPT inconclusive.
For Cc1ccc(Cc2c(C)nn(-c3nc(C)c(C(=O)N4CCCCC4C)s3)c2C)cc1 (centres undefined) the results were DT40 TDP1 CPT inconclusive and TDP1 cell noCPT 14.6µM*.
`CCOc1ccc(-n2c(SCC(=O)NCc3ccco3)nnc2-c2c[nH]c3ccccc23)cc1` gave DT40 TDP1 CPT inconclusive, HT1080-NT tox 0.4%, IL1B secr inh -29.0, HT1080 IDH1KD tx -19.4% and TDP1 cell noCPT 13µM*.

High-throughput results (PubChem)
